# Results taken from the supplement of paper PMC9135407.
# Where “and” joins values, the source holds several entries; their conditions need not be identical. Identical values can stand only once. Counter-ions that a name gives are not always drawn. The campaign covered roughly 5,800 compounds. About 620 (11%) showed activity. The sample holds actives, similar compounds and a random draw of the others, so the mix is not that of the screen. Values without a mark were called inactive.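 The calls were made as follows: active = score above a cut-off or among the top three wells of a plate; in these data no inactive exceeds 0.85.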
# System: primary human hepatic stellate cells (donor 1)
# Assay: scaled lipid accumulation score (0 = DMSO-like, 1 = nortriptyline-like); higher = stronger HSC inactivation (lipid re-accumulation), active = hit call of the paper
# Settings: 48 h
# [1] = library stock concentration: 3.33 mM
# [2] = library stock concentration: 10 mM
# [3] = library stock concentration: 1 mM
# [4] = library stock concentration: 80 uM
# [5] = library stock concentration: 400 uM
# [6] = library stock concentration: 2 mM
smiles,measurement,setting,value
Cc1nnc(C(C)C)n1C1C[C@H]2CC[C@@H](C1)N2CC[C@H](NC(=O)C1CCC(F)(F)CC1)c1ccccc1 (stereo in doubt) [Maraviroc],scaled lipid accumulation score,[1],≤ 0
same,scaled lipid accumulation score,[2],≤ 0
COc1ccc(/C=C/c2cc(Cl)cc(Cl)c2)cc1,scaled lipid accumulation score,[3],≤ 0
CCCCCCCCCCCCCCCNC(=O)C1CCCCC1 [N-Cyclohexanecarbonylpentadecylamine],scaled lipid accumulation score,[3],≤ 0
CCN(CC)CCCN(c1ccccc1)C1Cc2ccccc2C1 [Aprindine hydrochloride],scaled lipid accumulation score,[2],0.262
O=C(O)CCC/C=C\C[C@@H]1[C@@H](/C=C/[C@H](O)C2Cc3ccccc3C2)[C@@H](F)C[C@@H]1O,scaled lipid accumulation score,[2],≤ -0.07
CC1(C)CC(=O)c2c(C(F)(F)F)nn(-c3ccc(C(N)=O)c(N[C@H]4CC[C@H](O)CC4)c3)c2C1,scaled lipid accumulation score,[1],0.635
same,scaled lipid accumulation score,[2],0.742
CC1(C)CC(=O)c2c(C(F)(F)F)nn(-c3ccc(C(N)=O)c(N[C@H]4CC[C@H](OC(=O)CN)CC4)c3)c2C1 [listing 1 of 2 here],scaled lipid accumulation score,[2],1.05 (active)
CC1(C)CC(=O)c2c(C(F)(F)F)nn(-c3ccc(C(N)=O)c(N[C@H]4CC[C@H](OC(=O)CN)CC4)c3)c2C1 [listing 2 of 2 here],scaled lipid accumulation score,[1],0.77
c1ccc(COCCCc2c[nH]cn2)cc1 [Proxyfan Oxalate],scaled lipid accumulation score,[2],≤ 0
CC(C)(S)C(N)C(=O)O (racemic),scaled lipid accumulation score,[2],≤ 0
Cc1cc(Nc2cc(N3CCN(C)CC3)nc(Sc3ccc(NC(=O)C4CC4)cc3)n2)n[nH]1,scaled lipid accumulation score,[4],0.003
same,scaled lipid accumulation score,[5],0.063
same,scaled lipid accumulation score,[6],0.248
same,scaled lipid accumulation score,[2],0.47
Cc1cc(Nc2cc(N3CCN(C)CC3)nc(/C=C/c3ccccc3)n2)n[nH]1,scaled lipid accumulation score,[2],0.603
"Cc1cc(Nc2cc(N3CCN(C)CC3)nc(Sc3ccc(NC(=O)C4CC4)cc3)n2)n[nH]1 [Tozasertib (VX-680, MK-0457) (10 mM)]",scaled lipid accumulation score,[2],0.456
"Cc1cc(Nc2cc(N3CCN(C)CC3)nc(Sc3ccc(NC(=O)C4CC4)cc3)n2)n[nH]1 [Tozasertib (VX-680, MK-0457) (2 mM)]",scaled lipid accumulation score,[6],≤ -0.005
"Cc1cc(Nc2cc(N3CCN(C)CC3)nc(Sc3ccc(NC(=O)C4CC4)cc3)n2)n[nH]1 [VX-680 (Tozasertib, MK-0457)]",scaled lipid accumulation score,[1],0.193
same,scaled lipid accumulation score,[2],0.038
"Cc1cc(Nc2cc(N3CCN(C)CC3)nc(Sc3ccc(NC(=O)C4CC4)cc3)n2)n[nH]1 [Tozasertib (VX-680, MK-0457) (0.4 mM)]",scaled lipid accumulation score,[5],≤ -0.005
Cc1cc(Nc2cc(N3CCN(C)CC3)nc(C=Cc3ccccc3)n2)n[nH]1,scaled lipid accumulation score,[1],1.06 (active)
Cn1cc(-c2cnn3c(N)c(Br)c([C@@H]4CCCNC4)nc23)cn1,scaled lipid accumulation score,[1],≤ 0
same,scaled lipid accumulation score,[2],0.521
CCCCCCCCCCCCCCCC(=O)N[C@H](CN1CCOCC1)[C@H](O)c1ccccc1 (racemic),scaled lipid accumulation score,[3],≤ -0.021
CCCCC[C@H](O)/C=C/[C@H]1[C@H](O)CC(=O)[C@@H]1CCCCCCCO [Prostaglandin E1 Alcohol],scaled lipid accumulation score,[3],0.129
O=C1C(c2ccccc2)N(c2ccc(Br)cc2)C(=O)N1c1ccc(Br)cc1 (stereo unspecified),scaled lipid accumulation score,[3],≤ 0
CC[C@H](C)C(=O)O[C@H]1C[C@H](O)C=C2C=C[C@H](C)[C@H](CC[C@@H]3C[C@@H](O)CC(=O)O3)[C@H]21 [Pravastatin lactone],scaled lipid accumulation score,library stock concentration: 4.9 mM,≤ 0
O=C1NCN(c2ccccc2)C12CCN(CCCC(c1ccc(F)cc1)c1ccc(F)cc1)CC2 [Fluspirilene],scaled lipid accumulation score,[2],1.02 (active)
CCNC(=O)N1CCN(CCCC(c2ccc(F)cc2)c2ccc(F)cc2)CC1 [Amperozide hydrochloride],scaled lipid accumulation score,[2],0.661
O=C1NCN(c2ccccc2)C12CCN(CCCC(c1ccc(F)cc1)c1ccc(F)cc1)CC2 [Fluspirilen],scaled lipid accumulation score,,≤ 0
O=C(Nc1ccc(C(F)(F)F)cn1)N1CCN(c2ncccc2C(F)(F)F)CC1,scaled lipid accumulation score,[2],0.012
CCCC[C@@H](C)/C=C(C)/C=C(\C)C(=O)NC1=C[C@@](O)(/C=C/C=C/C=C/C(=O)NC2=C(O)CCC2=O)[C@@H]2O[C@@H]2C1=O [Manumycin A],scaled lipid accumulation score,library stock concentration: 9.1 mM,0.793
COc1cc2ncnc(Nc3ccc(F)c(Cl)c3)c2cc1OCCCN1CCOCC1 [Gefitinib],scaled lipid accumulation score,library stock concentration: 4.5 mM,0.19
C=CC(=O)Nc1cc2c(Nc3ccc(F)c(Cl)c3)ncnc2cc1OCCCN1CCOCC1,scaled lipid accumulation score,[4],0.045
same,scaled lipid accumulation score,[5],≤ -0.009 and ≤ -0.005
same,scaled lipid accumulation score,[6],0.07 and ≤ -0.005
same,scaled lipid accumulation score,[2],0.314
"COc1cc2ncnc(Nc3ccc(F)c(Cl)c3)c2cc1OCCCN1CCOCC1 [Gefitinib (ZD1839, Iressa) (10 mM)]",scaled lipid accumulation score,[2],0.94 (active)
COc1cc2ncnc(Nc3ccc(F)c(Cl)c3)c2cc1OCCCN1CCOCC1 [Gefitinib (ZD1839)],scaled lipid accumulation score,[2],1.05 (active)
